Reference: article PMC5540273 (PLoS ONE, 2017)

Each compound was assayed on HIPK1. Conditions: concentration: 1 μM, replicates: in singlicate; n = 1.
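Further: KINOMEscan kinase panel screen.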

Structure (SMILES)	%Inh [%]
Cn1cncc1-c1ccc2ncnc(Nc3ccc(OCc4ccccc4)cc3)c2c1 [GW320571]	41
Cc1cc(-c2ccc3c(c2)CC[C@@H](N[C@@H](C)c2ccccc2)C3)cnc1N.Cl [GW412617]	0
Fc1cccc(COc2nnc(-c3ccc4c(c3)CCO4)o2)c1	25
O=C(Nc1n[nH]c2cc(-c3cccc(F)c3F)ccc12)C1CC1 [SB-733894]	29
COc1cc(Nc2nccc(N3CCC(NC(=O)Nc4cc(C)ccc4C)C3)n2)cc(OC)c1OC (centres unmarked) [GSK1379762]	0
CC(C)(C)c1ccc(C(=O)Nc2cn3cc(Cl)ccc3n2)cc1	0
COc1ccc2nc(-c3cccc(C)n3)nc(Nc3ccncc3)c2c1 [GSK204919]	0
Cc1c(O)cccc1Nc1ccnc2ccc(C(F)(F)F)cc12.Cl [GW466413]	0
Cc1ccc(-c2cc(-c3c[nH]nc3-c3ccccn3)ccn2)cc1 [GW684088]	7
O=S(=O)(c1ccc(-c2ccnc3[nH]ccc23)cc1)N1CCCC1 [GSK846226]	45
Cn1ccc2ncnc(Oc3cccc(C(=O)Nc4ccccc4)c3)c21	0
CCCc1ccc(S(=O)(=O)NC2CCN(c3ccnc(Nc4ccc(F)cc4)n3)C2)cc1 (centres unmarked) [GSK1379715]	0
O=C1NC(=O)C(N2CCc3ccccc32)=C1c1ccccc1Cl [SB-373598]	30
COC(=O)c1c(-c2ccccc2)c2cc(OC)ccc2c(=O)n1Cc1ccccc1	7
COc1cccc(-c2cc(-c3c[nH]nc3-c3ccccn3)ccn2)c1 [GW680338]	11
COc1cc2ncnc(Nc3ccc4nc(-c5ccccc5)[nH]c4c3)c2cc1OC.Cl [GW282450]	6
COC(=O)c1c(-c2ccccc2)c2cc(C(=O)O)ccc2c(=O)n1Cc1ccccc1	14
Cc1cccc(-c2nc(Nc3ccncc3)c3ccccc3n2)n1 [GW855857]	41

Structure (SMILES)	%Inh [%]
Cc1cccc(-c2nc(-c3ccc(S(C)(=O)=O)cc3)sc2-c2ccnc(NCCc3ccccc3)c2)c1	15
CN(C)CCN(C)C(=O)c1cc(-c2ccncc2)c(-c2ccc(Cl)c(O)c2)o1.Cl.Cl [SB-710397]	0
Cc1nnc(-c2ccc3occ(-c4ccc(S(C)=O)cc4)c3c2)[nH]1 (centres unmarked)	69
COc1cc2nccc(Nc3ccc(NC(=O)c4ccc(C)cc4)c(O)c3)c2cc1OC.Cl [GW440132]	6
Cc1cccc(-c2cc(Nc3ccncc3)c3ccccc3n2)n1 [GSK223675]	0
Cn1ccc2ncnc(Oc3ccc(Nc4nc5ccccc5[nH]4)cc3)c21	17
Cc1cc(NCC(c2ccccc2)c2ccccc2)nc(NCc2ccc(C(F)(F)F)cc2)n1 [GW497681]	0
Cc1cccc(-c2nc(C)cc(Nc3ccncc3)n2)n1 [GSK257997]	0
Cl.c1ccc(-c2n[nH]cc2-c2ccnc(-c3ccc(CN4CCOCC4)cc3)c2)nc1 [GW776245]	54
Cc1ccc(NC(=O)Nc2cc(C(C)(C)C)nn2-c2ccccc2)cc1 [GSK1014915]	0
CC1=C(C(=O)Nc2cc3cn[nH]c3cc2F)C(c2ccc(C(F)(F)F)cc2)CC(=O)N1 (centres unmarked) [GSK429286]	0
Nc1nc(-c2nccs2)c(-c2ccnc3ccccc23)s1 [GW693542]	3
COc1ccc(C2=C(Nc3cccc(C(=O)O)c3)C(=O)NC2=O)cc1 [SB-390765]	8
O=C(O)COc1ncnc2cc(-c3ccc4[nH]ncc4c3)sc12	45
Cc1cccc(-c2nc(Nc3cccc(C(N)=O)c3)c3ccccc3n2)n1 [GW876019]	44
CC(C)(C)c1ccc(C(=O)Nc2cn3cc(-c4cccnc4)ccc3n2)cc1	52
COc1ccccc1CNC(=O)c1cc(C(=O)c2ccccc2C)c[nH]1 [GSK364507]	0
